In PubChem BioAssay (NCI):
This is part of a sample that, as a whole, favours compounds with a hit. Of some 83,000 tested, about 20% had one in any assay.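 How to read the values: 0–100, growth inhibition (40 = 60% inhibited); 0, no net growth; -100 to 0, cell death (-40 = 40% of starting cells died; -100 = all dead).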 Unmarked numbers belong to inactive results. The source made the active and inactive calls.

tested on: MDA-MB-435 melanoma; test: NCI-60 one-dose screen, 48 h (100 = growth as untreated, 0 = no growth, -100 = all killed); settings: 10 µM unless noted
Method: Growth inhibition of the MDA-MB-435 human Melanoma tumor cell line is measured as a screen for anti-cancer activity. Cells are grown in 96 well plates and exposed to the test compound for 48 hours. Compounds are tested at a single concentration, which is 10^-5 M for most compounds. The reported endpoint is percent growth (GI% or GIPRCNT), where numbers from 0 - 100% represent growth inhibition, and numbers from -100% - 0 represent cell death. For example, a value of 40 represents 60% growth inhibition. A value of 0 means no net growth occurred over the course of the experiment. A value of -40 indicates 40% of cells at the beginning of the experiment died by the end of the experiment. A value of -100 means all cells are dead at the end of the experiment.
NCI-60 Human Tumor Cell Lines Screen was performed using the standard one-dose NCI protocol, which is described in more detail at https://dtp.cancer.gov/discovery_development/nci-60/default.htm.
Compounds with GIPRCNT values below 10 were considered active. Activity score was based on GIPRCNT using the following formula: […]
Score is 0 for GIPRCNT values of 100 or above, 50 for GIPRCNT values of 0, and 100 for GIPRCNT values of -100.

Going from `O=c1c2cc(F)cc(Cl)c2sc2c(Cl)nc3ccccc3c12` to `O=C1c2cc(Cl)ccc2Oc2cc([N+](=O)[O-])ccc2N1c1ccc(F)cc1F`, the growth falls from 110% to 93.4%.

Compared with `c1ccc(-c2ccc(-c3nc4ccccc4[nH]3)cc2)cc1`, `N#C/C(=C\c1c(-c2ccccc2)[nH]c2ccccc12)C(=O)c1ccccc1` is lower in growth: 82.4% for the first, 10.8% for the second.

Compared with `COc1cc([C@@H]2NC(=O)NC(C)=C2C(=O)Nc2nc(-c3ccc(Cl)cc3)cs2)ccc1O`, `O=C1c2cc(I)ccc2Oc2cc([N+](=O)[O-])ccc2N1c1ccc(Cl)cc1F` is lower in growth: 104% for the first, 60.4% for the second.

First: COc1ccc(/C=C2\NC(=O)NC2=O)cc1O
Second: CCOc1c(Br)cc(C2C(C(=O)OC)=CN(C)C=C2C(=O)OC)cc1OC
The growth of the first is higher: 94.7% for the first, 47.3% for the second.

Going from `O=C(/C=C/c1ccc(F)cc1)c1ccc(Nc2nc(NCCO)nc(Nc3ccc(Cl)cc3)n2)cc1` to `COc1ccc(/C=C/C(=O)c2ccc(Nc3nc(NCCO)nc(Nc4ccc(Cl)cc4)n3)cc2)cc1`, the growth falls from 74.5% to 65.4%.

Going from `CC1=C(C(=O)OCC2CCN(C(=O)OC(C)(C)C)CC2)[C@H](c2cccc(Br)c2)C2=C(CC(C)(C)CC2=O)N1` to `COC(=O)/C(CCC=C(C)C)=C1\[C@@H](OC(C)=O)C[C@@]2(C)[C@H]1C[C@@H](O)[C@H]1[C@@]3(C)CC[C@H](NCc4ccccc4)[C@@H](C)[C@@H]3CC[C@@]12C`, the growth rises from 24.9% to 75.7%.

First: CCCCNc1nc(NC(C)(C)C)nc(NC(C)(C)C)n1
Second: CCOC(=O)c1cnc2ccc(Cl)cc2c1NCCCN(C)C
The growth of the first is higher: 72% for the first, 19.6% for the second.

Going from `O=C(N/N=C/c1ccccc1Cl)C(=O)Nc1cccc(C(F)(F)F)c1` to `CN1C(=O)N(C)C2(c3ccccc3)OC(=S)NC12c1ccccc1` (stereo not given), the growth rises from 98.4% to 103%.

Going from `O=C(c1nc2ccccc2[nH]1)C1[C@@H](c2cccc(O)c2)C2CC3CCCCC3N2[C@@]12C(=O)Nc1cc(Cl)ccc12` (stereo not given in full) to `Nc1nc(N)c2c(n1)NC1(C=C(O)c3ccccc31)C1=C(N2)c2ccccc2C1=O` (stereo not given), the growth rises from 29.3% to 125%.

Going from `COc1c(B(O)O)cccc1-c1nc2ccc3n[nH]c(F)c3c2c2c1CCCC2` to `COc1c(B(O)O)cccc1-c1nc2ccc3[nH]ncc3c2c2c1C1CCC2C1` (stereo not given), the growth falls from 88.3% to 65.8%.

Going from `N[C@@H](CC/[N+]([O-])=N/O)C(=O)O` to `O=CCCCC(O)C=O` (stereo not given), the growth rises from 98.4% to 105%.

Going from `CCCc1c(C)c2sc(=O)[nH]c2[nH]c1=O` to `Cc1ccc(S(=O)c2ccc([N+](=O)[O-])c3nonc23)cc1` (stereo not given), the growth falls from 112% to 106%.

Compared with `c1ccc(CNc2nc(Nc3ccccc3)nc3ccccc23)cc1`, `O=c1cc(-c2ccccc2)oc2cc(OCc3cn(Cc4ccc(F)cc4)nn3)cc(OCc3cn(Cc4ccc(F)cc4)nn3)c12` is higher in growth: 11.7% for the first, 40.9% for the second.

First: CCCCOCc1cc(CN2CCN(C)CC2)c(O)c2ncccc12
Second: CCCC(=O)CC(C)=O.CCCC(=O)CC(C)=O.[Cu]
The growth of the first is lower: 80.8% for the first, 109% for the second.

For `COc1ccc2sc3c(NCCCN)nc4ccccc4c3c(=O)c2c1`, the growth was -79% (active).
For `CC(C)CCOc1ccc(-c2n[nH]c(C(F)(F)F)c2-c2cncc(C#N)c2)c(O)c1`, the growth was 7.91% (active).
`Nc1ccc(-n2c(=O)oc3ccc(Cl)cc3c2=O)c(Cl)c1` was tested, and the growth was -5.78% (active).
For `COc1ccc(/C=C/C(=O)c2c(C)nc3ccccc3c2/C=C/c2ccccc2)cc1O`, the growth was 1.85% (active).
In the case of `Cc1ccc(NC2=CC(=O)C(=O)c3ccccc32)c(C)c1`, the growth is reported as -77% (active).
With `O=c1oc2ccc(Br)cc2c(=O)n1-c1ccc(F)cc1F` the growth was 2.57% (active).
In the case of `O=C1N=c2ccccc2=C1c1sc(=Nc2ccccc2)n(Nc2ccccc2)c1O`, the growth is reported as -23% (active).
`CCCC(c1nnnn1C1CCCCC1)N1CCN(C(=O)c2ccco2)CC1` (stereo not given) was tested, and the growth was -21.7% (active).
In the case of `NCCCNc1nc2ccccc2c2c(=O)c3cc(F)ccc3sc12`, the growth is reported as -91% (active).
`CN=c1ccc2nc3ccc(N)cc3sc-2c1` was tested, and the growth was -62.6% (active).
With `CCOC(=O)c1cc2c(n1Cc1ccccc1OC)-c1oncc1CCC2` the growth was -1.95% (active).

Molecule `CC(C)C[C@H](C(=O)N[C@H](C(N)=O)C(C)C)N1CC=CCN(OCc2ccccc2)S1(=O)=O` has a growth of 115% [2.5 µM].
